Bioassay records: PubChem, National Center for Advancing Translational Sciences (NCATS)
Hits are enriched below; roughly 11% of the tested compounds scored in any of these assays.
3T3 cytotox – cytotoxic compounds in NIH 3T3 cells; NIH 3T3 viability, CellTiter-Glo ATP luminescence, 48-72 h; AID 1345082; Potency, µM (doses to about 96.7 µM), for inactives: at the highest dose activity change, negative = cytotoxicity, actives largely listed as inhibitors; 94,000 compounds, 4.3% hits; note: % is set by controls: 0 for no effect and ±100 for the full control effect; nearly all actives have a fitted effect of over 55% in size
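Luminescent ATP readout (CellTiter-Glo, 10 min RT) after 48 or 72 hr compound exposure of NIH 3T3 cells seeded at 400 cells/well in 1536-well format; quantitative HTS.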
Luciferase inh – blocks purified firefly luciferase enzyme activity. purified P. pyralis luciferase, luminescence, biochemical. 76,000 compounds, 2.5% hits. Potency, µM (highest dose often 115 µM), hits mostly inhibitors. P08659; note: % is set by controls: 0 for no effect and ±100 for the full control effect; nearly all actives have a fitted effect of over 65% in size
Target sequence (P08659 whole entry, looked up): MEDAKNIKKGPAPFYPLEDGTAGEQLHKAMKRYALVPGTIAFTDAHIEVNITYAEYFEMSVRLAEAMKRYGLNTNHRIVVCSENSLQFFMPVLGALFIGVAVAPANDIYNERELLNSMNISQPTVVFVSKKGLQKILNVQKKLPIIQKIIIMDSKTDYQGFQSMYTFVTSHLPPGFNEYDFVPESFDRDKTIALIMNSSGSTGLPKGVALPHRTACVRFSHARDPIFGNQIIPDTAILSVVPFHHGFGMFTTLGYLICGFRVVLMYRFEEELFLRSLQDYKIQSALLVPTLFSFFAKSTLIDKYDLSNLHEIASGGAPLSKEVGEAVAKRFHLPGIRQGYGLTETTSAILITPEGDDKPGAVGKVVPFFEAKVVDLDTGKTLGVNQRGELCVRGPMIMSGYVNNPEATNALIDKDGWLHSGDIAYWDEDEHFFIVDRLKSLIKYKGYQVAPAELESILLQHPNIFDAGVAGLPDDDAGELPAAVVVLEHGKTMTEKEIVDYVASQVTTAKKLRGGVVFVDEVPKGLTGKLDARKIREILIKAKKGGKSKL
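Purified P. pyralis luciferase (10nM final) in 50mM Tris acetate pH 7.5, 10mM Mg acetate, 0.01% Tween-20, 0.05% BSA with 10uM D-luciferin and 10uM ATP. Compounds titrated qHTS. Luminescence imaged on CCD.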
NPR1 antag – antagonists of human natriuretic peptide receptor Npr1; P16066; HEK293 hNpr1 GloSensor cGMP, ANP-stimulated luminescence; Potency, µM (series often up to 46.3 µM), for inactives: at the highest dose activity change, negative = inhibition, usual class: inhibitors; 76,000 compounds, 1.6% hits; AID 1347048; calls by dose curve; note: % is set by controls: 0 for no effect and ±100 for the full control effect; nearly all actives have a fitted effect of over 60% in size
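HEK293 cells stably expressing human Npr1 and cGMP GloSensor pGS-40F, loaded 2 h with 2% GloSensor reagent, given compound 30 min at room temperature. Luminescence read before and 20 min after 0.1 nM hNppA.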
HEK cytotox – cytotoxic compounds in HEK 293 cells; 94,000 compounds, 6.6% hits; Potency, µM (series often up to 115 µM), for inactives: top-dose activity change, negative = cytotoxicity, actives largely listed as inhibitors; AID 1345083; HEK 293 viability, ATP luminescence (CellTiter-Glo), 48-72 h; note: % is set by controls: 0 for no effect and ±100 for the full control effect; nearly all actives have a fitted effect of over 60% in size
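Viability of HEK 293 cells, plated at 250 cells/well, was judged by cellular ATP after compound treatment for 48 or 72 hr. Luminescence was imaged 10 min after CellTiter-Glo addition at room temperature.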
Npr1 antag conf – confirmation of human Npr1 natriuretic peptide receptor antagonists. shares compounds with NPR1 antag. HEK293 hNpr1 cGMP GloSensor luminescence, ANP-stimulated. Potency, µM (highest dose often 57.6 µM), inactives show at the top dose activity change, negative = inhibition, hits mostly inhibitors. 1,400 compounds, 76% hits; calls by dose curve; note: nearly all actives have a fitted effect of over 70% in size
NPR2 antag – antagonizes human Npr2, subtype selectivity check; shares compounds with NPR1 antag; HEK293 hNpr2 GloSensor cGMP luminescence, CNP-stimulated; Potency, µM (doses to about 57.6 µM), inactives show at the top dose activity change, negative = inhibition, usual class: inhibitors; 1,400 compounds, 67% hits; AID 1347046; calls by dose curve; note: nearly all actives have a fitted effect of over 70% in size
FLuc inh counter – FLuc enzyme inhibition, Npr1 counter-screen | 1,400 compounds, 0.7% hits | Potency, µM (highest dose often 57.6 µM), for the others: at the top dose activity change, negative = inhibition, actives largely listed as inhibitors | purified FLuc enzyme, luminescence, Km substrate | shares compounds with NPR1 antag; note: 0% is about no effect
GloSensor ctrl – reduces cGMP signal in GloSensor control cells; shares compounds with NPR1 antag; HEK293 GloSensor cGMP, SNP-stimulated, luminescence; Potency, µM (highest dose often 57.6 µM), inactives show top-dose activity change, negative = inhibition, hits mostly inhibitors; 1,400 compounds, 69% hits; AID 1347051; calls by dose curve; note: % is set by controls: 0 for no effect and ±100 for the full control effect; nearly all actives have a fitted effect of over 70% in size
* = called active by the depositor; i = inactive; ? = inconclusive; . = no result shown; [ ] = dose if it differs, or a comment. Unless noted, calls come from the whole dose curve; as a rule, active = well fitted curve in the direction sought with a large enough effect; inconclusive = small, poorly fitted or top-dose-only effect, or another doubt; inactive = no such curve, though single readings can be large; an effect the other way counts as inactive or inconclusive. Potency is the fitted concentration of half-maximal effect.

SMILES | 3T3 cytotox | Luciferase inh | NPR1 antag | HEK cytotox | Npr1 antag conf | NPR2 antag | FLuc inh counter | GloSensor ctrl
COc1ccc(-c2nnc3n2CCN(C(=O)C2CCCC2)C3)cc1 | -21%[138 µM] | i | 2%[70.6 µM] | -25%[172 µM] | . | . | . | .
COc1cc(OC)cc(C(=O)N2CCCN(c3cc(-c4ccc(Br)cc4)[nH]n3)CC2)c1 | 32µM* | i | 11µM* | 40µM* | 24µM* | 22µM* | -2% | 27µM*
COc1ccc(-c2cn(C)c(=O)n3cc(COc4ccc(C(=O)O)cc4)nc23)c(C)c1 | ? | i | 3%[70.6 µM] | ? | . | . | . | .
O=C1NC(=NC2CCCC2)C2(CCCN(Cc3cccnc3)C2)N1c1cc(F)cc(F)c1 (centres undefined) | 25µM* | . | . | 2% | -16% | 0% | 3% | -8%
CCn1ncc(N2CCCC(CC(=O)NCc3cccc(Cl)c3)C2)cc1=O (centres undefined) | -23% | i | -3% | ? | . | . | . | .
O=C1Nc2ccc(-c3ccccc3)cc2C(=O)N2CCN(C(=O)c3cccs3)C[C@H]12 | -42%[174 µM] | i | -9%[70.6 µM] | ? | . | . | . | .
O=C(N[C@H](C1CCNCC1)C1CC(O)C1)c1cccc(=O)[nH]1 (some centres undefined) | i | i | -4% | 2% | . | . | . | .
Cc1nn(-c2ccccc2)c2c1C(C(C)C)N(C1CCN(C(=O)Nc3ccccc3)C1)C2=O (centres undefined) | ? | . | . | -12% | . | . | . | .
C[C@@H](NC(=O)Nc1cccnc1)c1onc(-c2ccc(Cl)cc2)c1C(=O)O | -4%[138 µM] | i | 5%[70.6 µM] | i | . | . | . | .
c1ccc(CN2CCNc3cc(-c4ccoc4)ncc3C2)cc1 | ? | ? | -12%[70.6 µM] | ? | . | . | . | .
O=C(Cc1cccc(F)c1)N1CCC(Oc2ccccc2-c2nc(C3CC3)no2)C1 (centres undefined) | ? | i | -5% | ? | . | . | . | .
COCc1nc(-c2ccc(OC3CN(C(=O)NCc4ccc(OC)cc4)C3)cc2)no1 | ? | i | ? | -32% | 24µM* | ? | -2% | 19µM*
Cc1nc(N2CCC(C(=O)NC3CCc4ccccc43)CC2)cc(C(F)(F)F)n1 (centres undefined) | ? | i | ? | ? | 22µM* | 19µM* | 1% | 17µM*
O=C(O)c1cccc(-c2ccc(OC(F)(F)F)cc2)c1 | -1%[138 µM] | . | . | -24%[172 µM] | . | . | . | .
Cc1cnccc1CN(C)C(=O)c1cc(COc2ccc(-n3cncn3)cc2)on1 | ? | i | 7.1µM* | ? | 5.4µM* | 9.7µM* | 0% | 5.4µM*
CNC(=O)c1cc(-c2cccnc2)cc2c1OCCN2Cc1cccnc1 | ? | i | 8%[70.6 µM] | 5%[172 µM] | . | . | . | .
COc1cc(=O)n2c(c1C(=O)Nc1ccc(Br)cc1F)CCCC2 | ? | i | -1% | ? | . | . | . | .
CCOc1ccc(NC(=O)CCC2CCN(c3cc(NC4CC4)ncn3)CC2)cc1 | -19% | i | ? | ? | ? | ? | -29% | ?
O=C(c1cc[nH]c1C1CCCNC1)N(Cc1ccc(F)cc1)Cc1cccnc1 (centres undefined) | ? | i | -18% | ? | . | . | . | .
COc1ccc(C2Cn3nnc(C(=O)N4CCN(C(=O)c5ccc(F)cc5Cl)CC4)c3CO2)cc1 (centres undefined) | -26% | i | 11µM* | ? | 22µM* | 22µM* | 0% | 19µM*
O=C(c1ccc(F)cc1F)N1CCC2(CC1)N=C(c1ccc(Br)cc1)NO2 | ? | i | 11µM* | ? | 17µM* | 15µM* | -2% | 12µM*
